We go through 107 compounds from ChEMBL document CHEMBL4513216, “Probing the Open Global Health Chemical Diversity Library for Multistage-Active Starting Points for Next-Generation Antimalarials” (ACS Infect Dis, 2020).

The campaign covered roughly 68,000 compounds. About 2,700 (4%) showed an effect of 50% or more. This excerpt belongs to a sample that is enriched for strong results.

This assay concerns Plasmodium berghei. The assay can be described thus: Screen against P. berghei liver stage (PbLuc), transformed with Luciferase, at 2uM. Format: functional, HepG2. Particulars: tested at 2 uM.
`CC(C)N(C)Cc1cc(=O)n2c(n1)CN(C(=O)c1ccnnc1)CCC2`: the INHIBITION was found to be 25.92%.

With `CC(C)C(=O)NC1COC2(CCN(C(=O)c3cccnc3)CC2)C1` (configuration not stated), the INHIBITION was found to be 9.53%. The result for `Clc1ccc2cccnc2c1CN1CCn2c(nnc2C2CC2)C1` reads 55.36%; that for `CC(C)c1noc(CCC(=O)NC2CCS(=O)(=O)C2)n1` (configuration not stated), 17.19%. For `Cc1nc(C)n(CC2CCCCN2CCCS(C)(=O)=O)n1` (configuration not stated), the INHIBITION is reported as -12.84%. In the case of `COCc1nnc(-c2cccc(C(=O)N(C)CC(C)(C)C)c2)o1`, the INHIBITION worked out at 62.51%. As for `Nc1nnc(SCc2cc(=O)n3c4c(sc3n2)CCCC4)[nH]1`, the INHIBITION is on record as -0.04%.

`Cc1ccc(CNC(CN2CCN(C)CC2)c2ccccc2)cc1` (configuration not stated): the INHIBITION is -10.6%. With `CN(C)C1(CNc2nccc(C3CCCC3)n2)CCOCC1`, the INHIBITION was found to be 1.1%. The result for `Cc1noc(C)c1CN1CCC(N(C)Cc2nnc(C3CC3)n2C)C1` (configuration not stated) reads -37.68%; that for `Cc1ccc(C(=O)N(Cc2ccccc2F)C2CC2)c(=O)[nH]1`, -2.23%; that for `Cc1ccc(C(=O)NC2CCCN(S(C)(=O)=O)C2)c(=O)[nH]1` (configuration not stated), -34.79%. The result for `CCc1[nH]ncc1C(=O)N1CCN(c2nccc(OC)n2)CC1` reads -85.11%; that for `CCOC(=O)[C@]12CCCN(Cc3cccs3)C[C@H]1CN(C(C)=O)C2`, -12.74%; that for `Cc1cn(Cc2ccccc2)nc1N`, 43.77%.

For the compound `COCCC(=O)N1CCc2cc(Cl)cc(Cl)c2C1`, the INHIBITION came out at -10.6%.

For the compound `CCC(C)[C@H](N)c1nnc(SCC(=O)Nc2ccc(Br)cc2)o1` (some centres not stated), the INHIBITION is -7.19%. Consider `CCCNC(=O)Nc1ccn(CCCOC)n1`, for which the INHIBITION was -27.36%. The result for `O=C(NCC1(c2ccc(F)cc2)CC1)N1CCC2(CCOC2)C1` (configuration not stated) reads -21.09%; that for `Cc1nc(C(=O)N2CC[C@@]3(C[C@@H](NS(C)(=O)=O)CCO3)C2)cs1`, 68.95%; that for `Cc1nn(C)c(C)c1NC(=O)CN1CCCC1c1c(C)nn(C)c1C` (configuration not stated), 23.42%. As to `c1cncc(-c2nccc(CN3CCCC3)n2)c1`, the INHIBITION was found to be 52.89%. `COCCNC(=O)CN(C)C(C)c1nc(C)no1` (configuration not stated): the INHIBITION is on record as -4.01%. On to `CC1N(C)C(=O)COC12CCN(Cc1ccsc1)CC2` (configuration not stated), for which the INHIBITION was -30.38%. The result for `CNC(=O)c1cccnc1NCc1ccc(Cn2ccnc2)cc1` reads 71.57%; that for `COc1ccc(C(=O)NCc2cccnc2N2CCOCC2)o1`, -49.51%. The result for `Cn1cc(CN2CCN(CC3(c4ccccc4)CC3)CC2)cn1` reads 27.03%; that for `CS(=O)(=O)CCC(=O)NC1(c2cccc(C(F)(F)F)c2)CCC1`, 61%. The result for `Cc1noc(C)c1CCC(=O)N1CCN(CCn2cccn2)CC1` reads 2.18%. With `Cn1nc(C(=O)N2CCCC(n3cncn3)C2)ccc1=O` (configuration not stated), the INHIBITION came out at 8.06%. For `CCCC1CCCN(C(=O)Nc2cccnc2OC)CC1` (configuration not stated), the INHIBITION is given as 0.73%.

In the case of `Clc1cnccc1N1CCCC2(CCCOC2)C1` (configuration not stated), the INHIBITION is 48.73%. Consider `CN(Cc1noc(C2CC2)n1)C1CCN(CCc2cnn(C)c2)C1` (configuration not stated), for which the INHIBITION is given as 64.87%.

For `C[C@@H]1CN(c2nc3c(cc2C(N)=O)CCC3)CC[C@@]1(O)C1CCC1`, the INHIBITION amounted to 2.79%. With `COC(C)(C)C(=O)N1Cc2cnc(C(C)(C)C)nc2C1`, the INHIBITION came to -82.18%.

Regarding `CN(C)CCOCC1CN(Cc2ccncc2)Cc2nnn(C)c21` (configuration not stated), the INHIBITION is reported as 7.1%. The result for `Cc1ccc([C@@H]2CN(S(=O)(=O)N3CCC(C)CC3)C[C@H]2N(C)C)cc1` reads 65.1%; that for `O=C(NCC1CCOC1)c1cc(-c2cccc(Cl)c2)[nH]n1` (configuration not stated), 47.03%; that for `Cc1ccccc1CN1CCC(CNc2ncnc3c2CCNCC3)C1` (configuration not stated), 32.26%. As to `Cc1nnc(N2CCC(CN(C)C(C)C)CC2)c(C#N)c1C`, the INHIBITION is on record as 2.1%. In the case of `Cc1ccc(-c2ccc(Cl)nn2)cc1S(=O)(=O)N1CCOCC1`, the INHIBITION amounted to 4.88%. The result for `Cc1cc(=O)[nH]c(SCC(=O)N(C)CC2Cc3ccccc3CN2C)n1` (configuration not stated) reads -15.36%; that for `O=C1N(CC2CC2)CCCC1(O)CN1CCc2[nH]ncc2C1` (configuration not stated), 61.42%.

Regarding `O=C(NC1CCCC1)O[C@H]1COCCN(c2nc3ccccc3o2)C1`, the INHIBITION was found to be 52.91%. Turning to `CN1CCN(CC(NCc2ccc(F)cc2)c2ccccc2)CC1` (configuration not stated), the INHIBITION is listed as 58.29%.

For `COCCN(Cc1nccs1)C(=O)c1cc(-c2ccc(C)o2)n[nH]1`, the INHIBITION is 52.98%. The result for `Cc1csc2c(=O)n(CCN3CCNCC3)cnc12` reads 23.68%; that for `COc1cccc(-c2n[nH]cc2C(=O)NC(C)CC(=O)O)c1` (configuration not stated), 1.06%. As to `CCN1CCCC1CN(Cc1ccon1)CC1CCN(CCOC)CC1` (configuration not stated), the INHIBITION is listed as 55.66%.

Turning to `Cc1cnn(CC(C)NCc2cccnc2)c1` (configuration not stated), the INHIBITION is 8.13%.

`Cc1nc(CCN)cc(N2CCC(O)(c3ccc(Cl)cc3)CC2)n1`: the INHIBITION is 11.38%. As for `CC(C)(C)NC[C@@H]1CCC[C@@H]2CN(Cc3csnn3)C[C@@H]21`, the INHIBITION worked out at -21.74%. Turning to `CC(C)NC(=O)c1cc(-c2ccc(S(C)(=O)=O)cc2)c2cnn(C)c2n1`, the INHIBITION is 10.93%.

With `CN(C(=O)c1ccon1)[C@@H]1CCC[C@@H](Oc2ccccc2)[C@@H]1O`, the INHIBITION is on record as 44.9%.

As to `CC(C)(CNC(=O)Nc1ccc(S(=O)(=O)C(F)F)cc1)N1CCOCC1`, the INHIBITION is reported as 53.63%.

Turning to `CC(C)OCCOCc1cccc(NC(=O)NCCn2ccnc2)c1`, the INHIBITION was 3.85%. On to `CCCNC(=O)C1CCN(Cc2csc(CC)n2)CC1`, for which the INHIBITION was 36.64%. The result for `CC(C)c1cc2c(s1)NC(c1ccccn1)NC2=O` (configuration not stated) reads -23.17%. The result for `Cc1c(C(=O)N2CCN(C)[C@@H]3CS(=O)(=O)C[C@@H]32)[nH]c2ccc(F)cc12` reads 28.95%. As to `CCS(=O)(=O)N1CCC2(CCCN(Cc3ccc(F)c(F)c3)C2=O)C1` (configuration not stated), the INHIBITION is given as 50.59%. The result for `Cc1cccc(COc2ccc(C(C)NS(N)(=O)=O)cc2)c1` (configuration not stated) reads 9.42%; that for `N#CC1(C(=O)N2CCCN(Cc3cscn3)CC2)CCCCC1`, 7.71%; that for `COCCN1C[C@H]2[C@@H](C1)N(C(=O)COc1ccccc1)CC[C@H]2OC`, -75.33%.

Consider `O=C1COc2c(cccc2C(=O)N2CCCC2Cn2cccn2)N1` (configuration not stated), for which the INHIBITION came out at 24.56%.

Consider `c1ccc2cc(OCCN3CCn4c(nnc4C4CC4)C3)ccc2c1`, for which the INHIBITION was 18.31%.

As to `COc1c(CNCCNC(=O)c2ccccc2)c(C)nn1C`, the INHIBITION stood at 33.82%. The result for `CC(CNC(=O)c1cc(Cl)ccc1I)N1CCCC1` (configuration not stated) reads 10.11%; that for `CC(Cn1cccn1)NC(=O)NCCN1CCCCCC1=O` (configuration not stated), 50.03%; that for `O=c1c2sccc2nc2n1CCN(Cc1cccs1)CC2`, 15.58%. Take `O=C(COc1coc(CN2CCCCC2)cc1=O)Nc1ccccc1Cl`: the INHIBITION worked out at -46.67%.

In the case of `COc1cc(N2CCC3(CCCN(C(=O)c4cccnc4)C3)C2)ncn1` (configuration not stated), the INHIBITION amounted to -15.29%. In the case of `O=C1[C@H]2CN(CC3CC3)C[C@H]2CN1Cc1cccc(F)c1`, the INHIBITION was 26.52%.

For the compound `CC(NC(=O)N(C)Cc1cnn(C)c1)c1nncn1C` (configuration not stated), the INHIBITION stood at 18.63%.

Regarding `O=C(c1cccc(Cl)c1Cl)N1CCN(CC(O)Cn2cccn2)CC1` (configuration not stated), the INHIBITION turned out to be 65.3%.

Turning to `O=C(CCc1ccsc1)NS(=O)(=O)Cc1ccon1`, the INHIBITION is listed as -6.64%.

`COC[C@@H]1CCC[C@@]12CN(Cc1ccco1)CCO2`: the INHIBITION came to 18.4%. The result for `CC(=O)N1CC[C@H]2OCC[C@@]2(C(=O)NCc2cnc(C)cn2)C1` reads -41.74%.

On to `COc1cccc(CN(C)S(=O)(=O)N2CCOCC2)c1`, for which the INHIBITION was 11.97%.

Regarding `CC1CCN(C(=O)C(C)n2cc(Br)cn2)CC1` (configuration not stated), the INHIBITION came out at 20.8%. Take `Cc1cc(CN2C[C@@H]3COC[C@]3(COCC(=O)N(C)C)C2)no1`: the INHIBITION amounted to 64.37%. The result for `Cc1cc(NCCO)nc(-c2ccccc2O)n1` reads -4.81%. Regarding `Cc1oc(-c2nc(C#N)c(NC(C)(C)C)o2)cc1S(=O)(=O)N1CCCC1`, the INHIBITION worked out at 58.42%. For the compound `Cc1noc(C(C)C)c1C(=O)NCc1ccc2c(c1)OCCO2`, the INHIBITION is 56.02%. The result for `CC(C)(C)c1nc(CN2CCCC(Cn3cncn3)C2)no1` (configuration not stated) reads -64.16%; that for `Cc1ncc(S(C)(=O)=O)c(N2CCCCCC2)n1`, 2.97%. Regarding `CC(=O)c1ccc(-c2cnn(CC(=O)Nc3ccnn3C)c2)nc1`, the INHIBITION amounted to 59.56%. As to `CNC(=O)NC(=O)CCN1CCN(c2nccs2)CC1`, the INHIBITION is on record as 27.2%. The result for `COc1ccc(Br)cc1NCC(=O)NC(C)(C#N)C1CC1` (configuration not stated) reads -0.46%; that for `O=C(c1ccc(NC2CC2)nc1)N1CCCC(n2ccnc2)C1` (configuration not stated), -5.3%. Take `Cc1ccc(N2CCCC(N(C)Cc3cc(C)no3)C2)nn1` (configuration not stated): the INHIBITION was determined as 75.47%. The result for `NCCCNS(=O)(=O)Cc1ccc(Br)cc1` reads 5.28%; that for `COCCN1C[C@@H]2CN(S(=O)(=O)c3cccs3)C[C@@H]2C1=O`, -8.59%. The result for `Cc1cc(C)c2c(N3CCC(C(=O)N4CCCC4)CC3)ncnc2n1` reads 36.74%; that for `COc1cccc(CN(C)CCCn2cnc3c(N)ncnc32)c1`, -51.87%; that for `CC(CCN1CCOCC1)NC(=O)c1cccc(C(F)(F)F)c1F` (configuration not stated), 18.37%. The result for `CCCN1CCCC2(CCN(S(=O)(=O)c3cc(C)nn3CC)C2)C1=O` (configuration not stated) reads 57.75%. Turning to `CCc1nn(C)c2[nH]nc(NC(=O)c3cccnc3NC(C)C)c12`, the INHIBITION worked out at 54.87%. The result for `Cc1cnc(CNC(=O)[C@@]23CCO[C@@H]2CCN(C2CCCC2)C3)cn1` reads -7.71%; that for `CCS(=O)(=O)CCN1CCC(N(C)Cc2ncc(C)o2)C1` (configuration not stated), 31.55%; that for `COc1ncc(C(F)(F)F)c(C(=O)O)c1Cl`, 30.38%.

For the compound `Cc1ccc(NC(=O)c2ccc(=O)n(CC(=O)Nc3nccs3)n2)cc1`, the INHIBITION turned out to be -20.78%. The result for `Cc1ccc(N2CCCC(NCC(=O)NCC3CC3)C2)nn1` (configuration not stated) reads 42.92%; that for `Cc1c(C(C)NC(=O)Nc2ccc(F)cc2F)cnn1C` (configuration not stated), -41.11%; that for `COC(CNC(=O)c1ccoc1)c1cccc(Cl)c1` (configuration not stated), -0.15%. For `CCN(Cc1cccc(C(N)=O)c1)c1ccccc1`, the INHIBITION is reported as 36.74%. Take `CN(Cc1ccccc1)CC1(O)CCCN(CC(C)(C)C)C1=O` (configuration not stated): the INHIBITION is 16.64%. The result for `Cc1cc(C(=O)Nc2n[nH]c(C3CC3)n2)c2c(C)noc2n1` reads -54.55%.
